Source: PubChem BioAssay AID1159580 (chemical genetic matrix, 2015)
Where “and” joins values, the source holds several entries; their conditions need not be identical. Identical values can stand only once. The whole screen tested about 5,500 compounds, of which about 2,000 (36%) were called active. Not shown: some 18% with an inconclusive outcome. Cut-off read from the data, not from the text of the source: active = normalized growth mostly below about 0.91 (no sharp cut-off); inconclusive = no clear call, values can overlap the other calls; inactive = mostly above about 0.92. This is one part of the list.

Test: chemical genetic growth profiling, strain panel (AID 1159580);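 note: tested at 20 µM; growth read once vehicle control cultures reached saturation at 30 °C; 1 = growth at the plate median or of vehicle wells; lower values mean less growth of the strain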
Conditions: S. cerevisiae deletion strains, growth OD

Measured: normalized growth

O=c1c(O)c(-c2ccc(O)c(O)c2)oc2cc(O)ccc12
active: locus YAL013W, strain DEP1, hits give low values 0.836 | locus YDL074C, strain BRE1, hits give low values 0.742 | locus YDR162C, strain NBP2, hits give low values 0.831 | locus YDR502C, strain sam2, hits give low values 0.915 | locus YER167W, strain BCK2, hits give low values 0.9 | locus YGL086W, strain mad1, hits give low values 0.905 | locus YGR078C, strain PAC10, hits give low values 0.756 | locus YGR135W, strain pre9, hits give low values 0.85 | locus YGR229C, strain SMI1, hits give low values 0.372 | locus YHR030C, strain SLT2, hits give low values 0.899 and 0.324 | locus YHR079C, strain IRE1, hits give low values 0.381 | locus YHR129C, strain ARP1, hits give low values 0.861 | locus YIL066C, strain RNR3, hits give low values 0.846 | locus YJL095W, strain BCK1, hits give low values 0.743 and 0.428 | locus YJR043C, strain POL32, hits give low values 0.778 | locus YJR066W, strain TOR1, hits give low values 0.59 | locus YJR075W, strain HOC1, hits give low values 0.83
inactive: locus YAL021C, strain ccr4, hits give low values 1 | locus YAL026C, strain drs2, hits give low values 0.965 | locus YAL030W, strain snc1, hits give low values 1 | locus YBL061C, strain skt5, hits give low values 0.964 | locus YBR009C, strain hhf1, hits give low values 1.01 | locus YBR021W, strain FUR4, hits give low values 0.961 | locus YBR023C, strain chs3, hits give low values 0.961 | locus YBR171W, strain sec66, hits give low values 0.977 | locus YBR229C, strain ROT2, hits give low values 0.993 | locus YBR231C, strain swc5, hits give low values 0.921 | locus YBR279W, strain paf1, hits give low values 0.983 | locus YCL011C, strain gbp2, hits give low values 0.982 | locus YCL016C, strain dcc1, hits give low values 0.977 | locus YCL029C, strain bik1, hits give low values 0.988 | locus YCL069W, strain vba3, hits give low values 1.01 | locus YCR088W, strain abp1, hits give low values 1 | locus YDL005C, strain med2, hits give low values 0.987 | locus YDL035C, strain GPR1, hits give low values 0.864 | locus YDL040C, strain nat1, hits give low values 1 | locus YDL101C, strain DUN1, hits give low values 0.98 | locus YDL134C, strain PPH21, hits give low values 0.955 | locus YDL185W, strain tfp1, hits give low values 0.972 | locus YDL192W, strain arf1, hits give low values 0.946 | locus YDR001C, strain nth1, hits give low values 1 | locus YDR069C, strain doa4, hits give low values 0.904 | locus YDR101C, strain arx1, hits give low values 0.957 | locus YDR137W, strain rgp1, hits give low values 0.978 | locus YDR150W, strain NUM1, hits give low values 0.946 | locus YDR159W, strain sac3, hits give low values 0.934 | locus YDR195W, strain ref2 0.969 | locus YDR297W, strain sur2, hits give low values 0.966 | locus YDR318W, strain mcm21, hits give low values 0.927 | locus YDR334W, strain swr1, hits give low values 0.981 | locus YDR335W, strain msn5, hits give low values 0.995 | locus YDR388W, hits give low values 0.974 | locus YDR392W, strain spt3, hits give low values 0.845 | locus YEL003W, strain gim4, hits give low values 0.961 | locus YEL037C, strain rad23, hits give low values 0.988 | locus YEL061C, strain CIN8 (second series), hits give low values 0.996 | locus YEL061C, strain CIN8, hits give low values 0.95 | locus YER015W, strain faa2, hits give low values 0.974 | locus YER016W, strain bim1, hits give low values 0.989 | locus YER110C, hits give low values 0.982 | locus YER111C, strain swi4, hits give low values 0.97 | locus YER155C, strain BEM2 (second series), hits give low values 0.89 | locus YER155C, strain BEM2, hits give low values 1.02 | locus YFR010W, strain ubp6, hits give low values 0.96 | locus YGL078C, strain dbp3, hits give low values 0.988 | locus YGL167C, strain pmr1, hits give low values 0.972 | locus YGL173C, strain kem1, hits give low values 0.938 | locus YGL227W, strain vid30, hits give low values 0.994 | locus YGL240W, strain doc1, hits give low values 1.03 | locus YGL248W, strain PDE1, hits give low values 0.923 | locus YGL253W, strain hxk2, hits give low values 0.969 | locus YGR252W, strain gcn5, hits give low values 0.873 | locus YHR013C, strain ard1, hits give low values 0.94 | locus YHR027C, strain rpn1, hits give low values 0.988 | locus YHR079C, strain IRE1 (second series), hits give low values 0.978 | locus YHR094C, strain hxt1, hits give low values 1.01 | locus YHR142W, strain chs7, hits give low values 0.982 | locus YHR200W, strain rpn10, hits give low values 0.938 | locus YIL073C, strain SPO22, hits give low values 0.851 | locus YIL125W, strain kgd1, hits give low values 0.967 | locus YIR030C, strain dcg1, hits give low values 1.01 | locus YJL092W, strain hpr5, hits give low values 0.995 | locus YJL095W, strain BCK1 (second series), hits give low values 0.981 | locus YJL115W, strain asf1, hits give low values 0.998 | locus YJL129C, strain trk1, hits give low values 0.966 | locus YJL134W, strain LCB3, hits give low values 1 | locus YJL154C, strain vps35, hits give low values 0.999 | locus YJL164C, strain tpk1, hits give low values 0.985 | locus YJL166W, strain qcr8, hits give low values 0.986 | locus YJL168C, strain set2, hits give low values 0.985 | locus YJL187C, strain SWE1 (second series), hits give low values 0.915
